Only some compounds are listed: those with a hit (about 3.7% of all), similar ones and a draw of the others.
Autofluor counter: counter-screen for toxin protease inhibitors: compound fluorescence | compound autofluorescence counterscreen, microsphere flow cytometry; hits give high values | fluorescence intensity (test concentration not listed) | hit rate 3.1% among 360,000 | AID 624483; in the data active = fluorescence intensity above about 16000; inconclusive = no clear call, values can overlap the other calls
Anthrax LF inh2: blocks Bacillus anthracis lethal factor protease | P15917 | multiplex microsphere protease cleavage assay, LF | inhibition, % at 10 µM | hit rate 0.12% among 360,000 | AID 588501
BoNT-F LC inh: BoNT F light chain protease inhibition; hit rate 0.22% among 360,000; inhibition, % at 10 µM; Multiplex microsphere protease cleavage assay, flow cytometry; in the data active = inhibition above about 35%, passing the limit was not always enough; inconclusive = no clear call, values can overlap the other calls
MazEF act: increases E. coli MazEF RNase cleavage of RNA; P0AE70; FAM/BHQ RNA-DNA oligo cleavage fluorescence, 5 h; activation, % at 20 µM; hit rate 0.32% among 350,000; AID 504720; in the data active = activation above about 50%
Target sequence (P0AE70 whole entry, looked up): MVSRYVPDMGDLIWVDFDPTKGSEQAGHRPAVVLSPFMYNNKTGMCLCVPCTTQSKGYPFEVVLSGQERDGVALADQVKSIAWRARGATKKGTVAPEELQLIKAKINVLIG
BoNT-A LC inh2: inhibitors of Botulinum neurotoxin A light chain protease; multiplex microsphere protease substrate cleavage, flow cytometry; inhibition, % at 10 µM; hit rate 0.17% among 360,000; AID 588499
Of the large screens only hits and unclear results are named; the others gave an inactive call. Cut-off read from the data, not from the text of the source, unless noted: active = inhibition above about 30%; inconclusive = no clear call, values can overlap the other calls; inactive = below that.

CS(=O)(=O)N(CC(=O)N1CCC(C(N)=O)CC1)c1ccc(Oc2ccccc2)cc1	none
CCSc1nnc(N2C(=O)C(O)=C(C(=O)c3ccco3)C2c2cccc(OC)c2)s1 (centres undefined)	MazEF act 65
O=C(Nc1ccc2c(c1)OCO2)c1cccc(S(=O)(=O)N2CCOCC2)c1	none
COc1ccc(S(=O)(=O)N2CCCCCC2)cc1NC(=O)CCNC(=O)c1ccccc1Cl	none
Cc1cc(C)cc(NC(=O)c2ccc(CSc3nnnn3C)cc2)c1	none
CC1(C)C2CC=C(CN3CCOCC3)C1C2 (centres undefined)	Autofluor counter 22704
COc1ccccc1NC(=O)C(C)OC(=O)C1COc2ccccc2O1 (centres undefined)	none
CCOc1ccc(NC(=O)N2CCC(c3ccc(C)cc3)C2)cc1 (centres undefined)	Autofluor counter 22970
Cc1ccc(C)c(NC(=O)CCC(=O)NNS(=O)(=O)c2ccc(Cl)cc2)c1	none
Cc1nc2sc(C(=O)O)c(N)c2c2c1COC(C)(C)C2	none
Cc1ccc2nc(SCC(=O)Nc3nnc(SCC(N)=O)s3)[nH]c2c1	Autofluor counter 20623
C/C(=N\O)C(=O)OC1CC(C)CCC1C(C)C (centres undefined)	Autofluor counter 24312
COc1ccccc1-n1c(C)nnc1SCC(N)=O	Autofluor counter 22827
O=C(Nc1ccccc1C(F)(F)F)C1CC(=O)N(c2ccccc2F)C1 (centres undefined)	Autofluor counter 21214
O=C(NCc1ccccc1)c1cc(S(=O)(=O)N2CCOCC2)ccc1F	MazEF act 50.5
O=[N+]([O-])c1cccc(/C=C/c2ccc3cccc(O)c3n2)c1	BoNT-F LC inh inconclusive
Cn1nnc(-c2ccc(OCc3ccccc3F)cc2)n1	Autofluor counter 23800
Cc1nc2oc3c(=O)[nH]cnc3c2c2c1COC(C)(C)C2	none
COc1ccc(Cl)cc1C(=O)O/N=C(\N)c1ccc(Cl)cc1	none
CCCC(=O)CN1C(=O)C2(OCCO2)c2ccccc21	Autofluor counter 22726
CC1CCCCN1C(=O)CSc1nc2ccsc2c(=O)n1Cc1ccccn1 (centres undefined)	Autofluor counter 19850
CS(=O)(=O)C1=NSC2=NC(=O)/C(=C\c3ccc(OC(=O)c4ccco4)c(Br)c3)C(=N)N21	none
Cc1ccc(-c2nc3sc(C#N)c(N)n3c(=O)c2C#N)cc1	MazEF act 733
COc1ccc2c(Cl)c(C(=O)N/N=C/c3c(C)[nH]c4ccccc34)sc2c1	Autofluor counter 20361, BoNT-A LC inh2 36
N#Cc1c(NC(=O)CSC2=NCCS2)sc2c1CCCC2	Autofluor counter 16243
COc1ccc(CCn2c(=N)c(S(=O)(=O)c3ccc(Cl)cc3)cc3c(=O)n4ccccc4nc32)cc1	Autofluor counter 21901
CS(=O)(=O)N(CC(=O)NC1CCCC1)Cc1ccc(Cl)cc1	Autofluor counter 17349
Cc1cccc(NC(=O)CCN2CCC(C)CC2)c1	BoNT-F LC inh inconclusive
CCN(CC1CCCO1)C(=O)c1cc(COc2ccccc2SC)on1 (centres undefined)	none
COc1ccc(/C=N/Nc2ccc([N+](=O)[O-])cc2S(=O)(=O)N2CCN(C)CC2)cc1	MazEF act 166.4
O=C(NCCCN1CCOCC1)c1cc(C(=O)C2CCCCC2)c[nH]1	none
Cc1cc(C(=O)Nc2sc3c(c2C#N)CCC3)no1	Autofluor counter 22362
CCN1C(=O)N[C@@H](c2cccs2)C(C(=O)OC)=C1C	none
COc1ccc(CCC(=O)OCC(=O)Nc2ccc(OC)c(OC)c2)cc1OC	none
CCCCCCC(C)OC(=O)c1ccccc1C(=O)O (centres undefined)	BoNT-F LC inh 35
O=C(NCC1CCCO1)c1ccc(NC(=O)c2cccc(Br)c2)cc1 (centres undefined)	none
Cc1ccc(NC(=O)C(C)NS(=O)(=O)c2ccc(F)cc2)cc1C (centres undefined)	none
COCCNC(=O)C(C)Oc1ccccc1 (centres undefined)	none
COCC(=O)Nc1nc(-c2ccc(-c3ccccc3)cc2)cs1	none
COc1cccc(CN2CC(C(=O)N(C)C3CCOCC3)CCC2=O)c1 (centres undefined)	Autofluor counter inconclusive
N#Cc1c(N)nc2c(c1-c1ccncc1)CCCCCC2	Autofluor counter 23466
Cc1cc(C)n2nc(-c3cnn(C)c3C(F)(F)F)c(Cl)c2n1	none
CC(Cc1ccccc1)NC(=O)C1(c2ccccc2)CCOCC1 (centres undefined)	Autofluor counter 22824, BoNT-A LC inh2 inconclusive
O=C1c2cccc3c([N+](=O)[O-])ccc(c23)C(=O)N1c1ccccn1	none
COC(=O)c1ccc(Cl)c(NC(=O)CN2CCN(C)CC2)c1	Autofluor counter 23083, BoNT-A LC inh2 inconclusive
Cc1cccc2cc(C(c3nnnn3CC3CCCO3)N3CCc4ccccc4C3)c(=O)[nH]c12 (centres undefined)	none (no result: Autofluor counter, Anthrax LF inh2, BoNT-F LC inh, BoNT-A LC inh2)
O=C(c1ccco1)N1CCc2ccccc21	none
CCC(CC)N=C1NS(=O)(=O)c2cc([N+](=O)[O-])ccc21	none
Cc1ccccc1S(=O)(=O)N1[C@@H](c2ccc(F)cc2)C(C(=O)O)=CC[C@H]1c1ccc(Cl)cc1	none
COCc1nc2ccccc2n1Cc1cccc(C)c1	Autofluor counter 16897
O=C(COc1ccc(S(=O)(=O)N2CCCCC2)cc1)NCc1cccnc1	Autofluor counter 22072
CC(C)CN1CCN(Cc2cn(C)c3ccccc23)CC1CCO (centres undefined)	none
Cc1ccc(C(=O)Nc2cc3[nH]c(=O)oc3cc2C)cc1	none
COc1cc(OC)cc(C(=O)NCC2CCCN(C(=O)c3oc(C)cc3C)C2)c1 (centres undefined)	none
COc1ccc(-c2nn(-c3ccccc3)cc2CNC[C@H]2O[C@@H](n3cnc4c(N)ncnc43)[C@H](O)[C@@H]2O)cc1	none
Cc1ccc(C)c2[nH]c(=O)c(C(c3nnnn3Cc3ccccc3)N3CCc4ccccc4C3)cc12 (centres undefined)	Autofluor counter 22367, BoNT-A LC inh2 inconclusive
CC1=CC(C)(C)N(C(=O)CSc2nnc(C)s2)c2ccc(C)cc21	none
CCOC(=O)C1=C(c2ccccc2)NC(=O)N(C(C)=O)C1c1cccc([N+](=O)[O-])c1 (centres undefined)	none
CCCCN(C)CCNC(=O)CN1C(=O)CSc2ccc(S(=O)(=O)N3CCOCC3)cc21	none
O=C1N(CCCN2C(=O)C3(OCCO3)c3ccccc32)c2ccccc2C12OCCO2	Autofluor counter 21454
CCCc1cc(=O)[nH]c(SCc2cc(Cl)ccc2OC(F)F)n1	Autofluor counter 24635
COCCCNC(=O)C(C#N)c1nc2ccccc2nc1N1CCCC1 (centres undefined)	Autofluor counter inconclusive, Anthrax LF inh2 inconclusive, MazEF act 739.4
CCCCn1c(CN(C)Cc2ccccc2)nc2c1c(=O)n(C)c(=O)n2C	Autofluor counter 19708
Cc1cc(Cl)ccc1NC(=O)CN1C(=O)C(=O)N(C2CCCC2)C1=O	none
COc1ccc(/C=N/NC(=O)c2ccccc2F)cc1CN1CCN(c2ccc(F)cc2)CC1	none
S=c1[nH]c2ncccc2o1	Autofluor counter 22317
C=CCn1c(=NC(=O)c2ccc(S(=O)(=O)N3CCCc4ccccc43)cc2)sc2cc(S(N)(=O)=O)ccc21	Anthrax LF inh2 37.2
COc1ccc(CN2CCN(CC(=O)Nc3ccccc3C(=O)NC3CC3)CC2)cc1F	Autofluor counter 19106, BoNT-F LC inh inconclusive

Screening results from PubChem BioAssay.
